Measurements reported in PubChem BioAssay AID588474 (The Scripps Research Institute Molecular Screening Center, 2011).
A number with no mark means an inactive call. The source made the active and inactive calls.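 How the source made its calls: active means inhibition of at least 75% in the gel-based probe competition assay; inactive means inhibition below 75%.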

Biological target: Platelet-activating factor acetylhydrolase (Mus musculus) (UniProt Q60963)
Test: mouse pPAFAH inhibitors, late-stage follow-up, orthogonal assay, biochemical, gel-based competitive ABPP, fluorescence (AID 588474)
Settings: recombinant mouse pPAFAH, FP-Rh fluorescence, at 5 µM, active compounds read high

Platelet-activating factor acetylhydrolase (Mus musculus), sequence (Q60963 whole entry, looked up): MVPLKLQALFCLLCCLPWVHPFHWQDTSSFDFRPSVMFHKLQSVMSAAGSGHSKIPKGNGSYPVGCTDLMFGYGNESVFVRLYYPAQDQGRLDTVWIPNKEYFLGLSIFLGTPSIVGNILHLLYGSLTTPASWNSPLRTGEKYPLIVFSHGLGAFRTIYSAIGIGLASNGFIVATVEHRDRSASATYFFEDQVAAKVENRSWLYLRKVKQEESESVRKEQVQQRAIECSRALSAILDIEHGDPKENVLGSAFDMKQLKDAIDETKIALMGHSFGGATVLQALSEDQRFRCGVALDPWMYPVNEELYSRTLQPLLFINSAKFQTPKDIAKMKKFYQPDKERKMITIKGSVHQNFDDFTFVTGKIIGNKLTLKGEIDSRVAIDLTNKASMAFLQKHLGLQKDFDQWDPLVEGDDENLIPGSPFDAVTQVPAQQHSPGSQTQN

Compound | inhibition
Cc1cc(/C=C(\C#N)C(=O)NCC2CCCO2)c(C)n1-c1ccc(Cl)cc1 (stereo unspecified) | 9%
O=C(N/C=C/c1ccco1)OCc1ccccc1 | -3%
COc1cccc(CNC(=O)CCC2CCCN(Cc3cc(Cl)ccc3O)C2)c1 (stereo unspecified) | 24%
CCOC(=O)N1CCN(C(=O)c2cccc(S(=O)(=O)Nc3ccc(Br)cc3)c2)CC1 | 7%
Cn1c(=O)oc2cc(S(=O)(=O)Nc3ccc(F)cc3)ccc21 | 24%
O=C(c1ccccc1)c1ccc(OC(=O)N2CCOCC2)cc1 | 55%
CC(=O)Nc1ccc(NC(=O)CCn2c(=O)oc3ccccc32)cc1 | 30%
Cc1ccc(NS(=O)(=O)c2ccc3c(c2)oc(=O)n3C)cc1F | 53%
COc1cccc(NC(=O)Nc2cc(C(=O)NC(C)C)ccc2N2CC3CC(C2)c2cccc(=O)n2C3)c1 (stereo unspecified) | 41%
O=C(Oc1ccc(Oc2ccccc2)cc1)N1CCC(O)CC1 | 82% (active)
O=C(CCCSc1ccc(Cl)cc1)Nc1cc(S(=O)(=O)N2CCOCC2)ccc1O | 75% (active)
CCOC(=O)N1CCC(NC(=O)CC2C(=O)NCCN2Cc2ccccc2F)CC1 (stereo unspecified) | 10%
O=C(Oc1ccc(-c2ccccc2)cc1)N1CCCCC1 | 79% (active)
O=C(Oc1ccc(-c2ccccc2)cc1)N1CCOCC1 | 98% (active)
CCCCOC(=O)c1ccc(OC(=O)N2CCOCC2)cc1 | 93% (active)
CCCCOC(=O)Nc1nnc(CCc2ccccc2)s1 | 22%
O=C(Oc1cccc(Oc2ccccc2)c1)N1CCOCC1 | 18%
O=C(Oc1nsnc1N1CCOCC1)N1CCCCC1 | 65%

Compound | inhibition
CCOCCCNC(=O)c1ccc(N2CC3CC(C2)c2cccc(=O)n2C3)c(NC(=O)Nc2cccc(OC)c2)c1 (stereo unspecified) | 21%
CCOC(=O)N1CCN(C(=O)CCN2C(=O)COc3ccc(C)cc32)CC1 | 22%
O=C(Oc1nsnc1N1CCOCC1)N1CCOCC1 | 84% (active)
CCn1c(NC(=O)c2cccc(Cn3cc(Cl)cn3)c2)nc2ccccc21 | 0%
Cc1ccc(-n2c(C)cc(/C=C(\C#N)C(=O)NCC3CCCO3)c2C)cc1 (stereo unspecified) | 23%
COc1cccc(NC(=O)Nc2cc(C(=O)NCC3CCCO3)ccc2N2CC3CC(C2)c2cccc(=O)n2C3)c1 (stereo unspecified) | 18%
CCOC(=O)N1CCN(C(=O)c2ccc3c(=O)n4c(nc3c2)CCCCC4)CC1 | 8%
O=C(Oc1nsnc1N1CCCCC1)N1CCOCC1 | 55%
O=C(Oc1ccnc2cc(Cl)ccc12)N1CCOCC1 | 22%
Cc1cccc(NS(=O)(=O)c2ccc3[nH]c(=O)oc3c2)c1C | 17%
Cc1cccc(C2=NN(c3ccc(Br)cc3)[C@@H](C(=O)N3CCOC3=O)[C@@H]2c2ccccc2)c1 | 18%
CCCNC(=O)c1ccc(N2CC3CC(C2)c2cccc(=O)n2C3)c(NC(=O)Nc2ccc(CC)cc2)c1 (stereo unspecified) | 18%
O=C(/C=C/c1cccs1)c1cc(Br)ccc1OC(=O)N1CCOCC1 | 91% (active)
CCc1ccc(NC(=O)Nc2cc(C(=O)NCC3CCCO3)ccc2N2CC3CC(C2)c2cccc(=O)n2C3)cc1 (stereo unspecified) | 8%
Cc1ccc(NS(=O)(=O)c2ccc3[nH]c(=O)oc3c2)c(C)c1 | 18%
COc1cc(OC)c(NC(=O)CCNS(=O)(=O)c2ccc3c(c2)oc(=O)n3C)cc1Cl | 6%
CCOC(=O)NC(=O)CSc1nc(-c2ccc(C)c(C)c2)cn1-c1ccccc1 | 56%
Cc1cc(C(=O)CSc2nc(N)cc(=O)[nH]2)c(C)n1CCc1ccc(Cl)cc1 | 6%
